According to the supplement of paper PMC10849652:
Targets with a hit are over-represented here; the source holds about 8,800 in all. About 0.5% of all pairs of compound and target were hits.

Columns and labels:
Test in all cases: log2 fold change, soluble protein after heating vs DMSO (PISA); higher = thermal stabilisation; K562 lysate, 10 uM; active = over 0.2 and 3.5 SD of the protein, either way, in both replicates (recomputed)
erlotinib = compound: C#Cc1cccc(Nc2ncnc3cc(OCCOC)c(OCCOC)cc23)c1 [erlotinib]
Procedure, shortened: (§1)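 The values are log-two fold changes in thermal stability compared with solvent controls and come from duplicates. They were obtained by TMTpro 16plex LC-MS/MS, with channel sums equalised, on the supernatant after 21,000xg for 90 min. That supernatant came from crude K562 extract at 1 mg/mL protein treated with 10 μM compound for 30 min, heated for 3 min across 48°C-58°C, pooled and brought to 0.5% NP-40 at 4°C.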

[1] = compound: C/C(=N\NC(=O)C1=CC(=CC=C1)S(=O)(=O)N2CCOCC2)/C3=C(C=CC(=C3)Cl)O
Procedure, shortened: as §1

[2] = compound: C1=CC(=CC=C1C2=NC3=C(N2)C=C(C=C3)C(=O)N)OC4=CC=C(C=C4)Cl
Procedure, shortened: as §1

[3] = compound: C1=CC2=C(C=CC(=C2)/C=C\3/C(=O)NC(=NCC4=CC=CS4)S3)N=C1
Procedure, shortened: as §1

[4] = compound: C1=CC2=NC=CN=C2C=C1/C=C/3\C(=O)NC(=O)S3
Procedure, shortened: as §1

[5] = compound: C1=CC=C(C=C1)C2=NC(=C(N2)C3=CC=NC=C3)C4=CC(=C(C=C4)Cl)O
Procedure, shortened: as §1

[6] = compound: C1=CC=C2C(=C1)C3=NNC4=CC=CC(=C43)C2=O
Procedure, shortened: as §1

[7] = compound: C1CCN(C1)C(=O)NC2=CC=CC(=C2)NC3=NC=C(C(=N3)NCCC4=CN=CN4)Br
Procedure, shortened: as §1

[8] = compound: C1CN(CCC1(CC2=CC=C(C=C2)Cl)N)C3=NC=NC4=C3C=CN4
Procedure, shortened: as §1

IRAK-1-4 Inhibitor I = compound: C1COCCN1CCN2C3=CC=CC=C3N=C2NC(=O)C4=CC(=CC=C4)[N+](=O)[O-] [IRAK-1-4 Inhibitor I]
Procedure, shortened: as §1

[9] = compound: CC(=O)c1cnc2ccc(-c3cc(Cl)c(O)c(Cl)c3)nc2c1N[C@H]1CC[C@H](CN(C)C)CC1
Procedure, shortened: as §1

ralimetinib = compound: CC(C)(C)Cn1c(N)nc2ccc(-c3[nH]c(C(C)(C)C)nc3-c3ccc(F)cc3)nc21 [ralimetinib]
Procedure, shortened: as §1

[10] = compound: CC(C)(O)CC(=O)NCCn1ccc2ncnc(Nc3ccc(Oc4cccc(C(F)(F)F)c4)c(Cl)c3)c21
Procedure, shortened: as §1

[11] = compound: CC(C)C1=C2N=C(C=C(N2N=C1)NCC3=CC=CC=C3)NCCCCCCN
Procedure, shortened: as §1

[12] = compound: CC1=C(C(CC(=O)N1)C2=CC=C(C=C2)C(F)(F)F)C(=O)NC3=C(C=C4C(=C3)C=NN4)F
Procedure, shortened: as §1

[13] = compound: CC1=C(C2=C(C=C1)C(=O)C3=CC=CC=C3N2CCCN)C
Procedure, shortened: as §1

[14] = compound: CC1=C(C=C(C=C1)NC(=O)C2=CC(=CC=C2)C(C)(C)C#N)NC3=CC4=C(C=C3)N=CN(C4=O)C
Procedure, shortened: as §1

[15] = compound: CC1=C(C=C(C=C1)NC(=O)C2=CC(=CC=C2)N(C)C)NC(=O)C3=CC=C(C=C3)O
Procedure, shortened: as §1

[16] = compound: CC1=CC=C(C=C1)SC2=C3C=C(SC3=CN=C2)C(=O)N
Procedure, shortened: as §1

ibrutinib = compound: C=CC(=O)N1CCC[C@@H](n2nc(-c3ccc(Oc4ccccc4)cc3)c3c(N)ncnc32)C1 [ibrutinib]
Procedure, shortened: as §1

Measured: log2 fold change

CLP1 (UniProt Q92989)
UniProt Q92989, sequence (Q92989 whole entry, looked up): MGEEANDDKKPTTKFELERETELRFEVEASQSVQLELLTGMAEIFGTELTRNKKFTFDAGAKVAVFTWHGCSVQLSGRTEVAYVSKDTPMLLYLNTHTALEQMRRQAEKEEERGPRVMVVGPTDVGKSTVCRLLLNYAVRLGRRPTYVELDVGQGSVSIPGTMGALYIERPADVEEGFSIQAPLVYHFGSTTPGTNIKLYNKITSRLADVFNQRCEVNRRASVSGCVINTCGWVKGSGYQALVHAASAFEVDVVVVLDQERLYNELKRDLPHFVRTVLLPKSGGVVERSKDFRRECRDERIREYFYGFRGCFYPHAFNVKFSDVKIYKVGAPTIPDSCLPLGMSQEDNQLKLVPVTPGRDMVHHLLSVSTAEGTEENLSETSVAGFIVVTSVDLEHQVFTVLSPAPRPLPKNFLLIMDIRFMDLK
inactive: erlotinib 0.024 | [1] 0.027 | [2] -0.011 | [3] -0.001 | [4] -0.045 | [5] -0.014 | [6] 0.034 | [7] -0.024 | [8] -0.033 | IRAK-1-4 Inhibitor I -0.045 | [9] 0.062 | ralimetinib 0.006 | [10] 0.003 | [11] 0.012 | [12] 0.023 | [13] 0.001 | [14] -0.02 | [15] -0.037 | [16] 0.01

DIAPH1 (UniProt H9KV28)
inactive: erlotinib -0.1 | [1] -0.013 | [2] -0.053 | [3] 0.005 | [4] -0.04 | [5] -0.164 | [6] -0.024 | [7] 0.031 | [8] -0.037 | IRAK-1-4 Inhibitor I 0.034 | ibrutinib -0.063 | [9] 0.024 | ralimetinib -0.022 | [10] -0.106 | [11] -0.083 | [12] 0.032 | [14] 0.004 | [15] 0.009 | [16] -0.03

CLIC2 (UniProt O15247)
UniProt O15247, sequence (O15247 whole entry, looked up): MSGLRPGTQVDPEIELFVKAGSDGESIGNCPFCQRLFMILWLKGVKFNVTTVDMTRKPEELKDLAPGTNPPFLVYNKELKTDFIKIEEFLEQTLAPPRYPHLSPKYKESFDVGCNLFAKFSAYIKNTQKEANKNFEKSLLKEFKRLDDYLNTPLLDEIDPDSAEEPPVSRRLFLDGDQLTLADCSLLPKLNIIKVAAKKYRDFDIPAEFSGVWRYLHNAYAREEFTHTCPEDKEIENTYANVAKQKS
inactive: erlotinib 0.036 | [1] 0.022 | [2] -0.005 | [3] -0.03 | [4] -0.014 | [5] -0.014 | [6] -0.014 | [7] 0.019 | [8] 0.015 | IRAK-1-4 Inhibitor I 0.006 | [9] -0.014 | ralimetinib 0.004 | [10] 0.004 | [11] 0.04 | [12] -0.01 | [13] 0.018 | [14] 0.005 | [15] 0.006 | [16] 0.001

CLCN3 (UniProt P51790)
UniProt P51790, sequence (P51790 whole entry, looked up): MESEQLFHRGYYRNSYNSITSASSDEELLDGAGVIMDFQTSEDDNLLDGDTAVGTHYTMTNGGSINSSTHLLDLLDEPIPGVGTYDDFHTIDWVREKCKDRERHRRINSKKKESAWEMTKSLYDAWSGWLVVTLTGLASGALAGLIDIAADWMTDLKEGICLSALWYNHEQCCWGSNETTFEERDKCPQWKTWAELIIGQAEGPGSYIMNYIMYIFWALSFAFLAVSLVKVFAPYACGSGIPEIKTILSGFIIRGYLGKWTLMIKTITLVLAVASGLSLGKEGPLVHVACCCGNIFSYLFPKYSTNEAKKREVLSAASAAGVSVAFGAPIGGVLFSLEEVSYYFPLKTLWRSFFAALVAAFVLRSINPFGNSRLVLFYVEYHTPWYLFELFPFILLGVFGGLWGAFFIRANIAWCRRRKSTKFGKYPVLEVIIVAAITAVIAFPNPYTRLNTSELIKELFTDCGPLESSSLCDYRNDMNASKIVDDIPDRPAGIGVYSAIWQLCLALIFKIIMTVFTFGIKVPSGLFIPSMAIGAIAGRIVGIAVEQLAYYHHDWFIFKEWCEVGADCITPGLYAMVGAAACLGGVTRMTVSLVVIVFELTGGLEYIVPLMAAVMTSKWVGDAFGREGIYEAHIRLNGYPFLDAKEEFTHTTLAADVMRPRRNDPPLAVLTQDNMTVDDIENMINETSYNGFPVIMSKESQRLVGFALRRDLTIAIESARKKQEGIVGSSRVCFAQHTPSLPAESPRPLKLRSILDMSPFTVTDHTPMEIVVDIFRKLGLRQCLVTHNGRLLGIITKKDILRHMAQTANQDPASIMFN
inactive: erlotinib -0.047 | [1] 0.043 | [2] -0.067 | [3] 0.06 | [4] 0.016 | [5] -0.02 | [6] 0.084 | [7] -0.043 | [8] -0.117 | IRAK-1-4 Inhibitor I 0.083 | [9] 0.038 | ralimetinib 0.038 | [10] 0.05 | [11] -0.089 | [12] -0.03 | [13] 0.024 | [14] -0.155 | [15] -0.017 | [16] 0.079

DCTN1 isoform 4 (UniProt Q14203)
UniProt Q14203, sequence (Q14203 whole entry, looked up): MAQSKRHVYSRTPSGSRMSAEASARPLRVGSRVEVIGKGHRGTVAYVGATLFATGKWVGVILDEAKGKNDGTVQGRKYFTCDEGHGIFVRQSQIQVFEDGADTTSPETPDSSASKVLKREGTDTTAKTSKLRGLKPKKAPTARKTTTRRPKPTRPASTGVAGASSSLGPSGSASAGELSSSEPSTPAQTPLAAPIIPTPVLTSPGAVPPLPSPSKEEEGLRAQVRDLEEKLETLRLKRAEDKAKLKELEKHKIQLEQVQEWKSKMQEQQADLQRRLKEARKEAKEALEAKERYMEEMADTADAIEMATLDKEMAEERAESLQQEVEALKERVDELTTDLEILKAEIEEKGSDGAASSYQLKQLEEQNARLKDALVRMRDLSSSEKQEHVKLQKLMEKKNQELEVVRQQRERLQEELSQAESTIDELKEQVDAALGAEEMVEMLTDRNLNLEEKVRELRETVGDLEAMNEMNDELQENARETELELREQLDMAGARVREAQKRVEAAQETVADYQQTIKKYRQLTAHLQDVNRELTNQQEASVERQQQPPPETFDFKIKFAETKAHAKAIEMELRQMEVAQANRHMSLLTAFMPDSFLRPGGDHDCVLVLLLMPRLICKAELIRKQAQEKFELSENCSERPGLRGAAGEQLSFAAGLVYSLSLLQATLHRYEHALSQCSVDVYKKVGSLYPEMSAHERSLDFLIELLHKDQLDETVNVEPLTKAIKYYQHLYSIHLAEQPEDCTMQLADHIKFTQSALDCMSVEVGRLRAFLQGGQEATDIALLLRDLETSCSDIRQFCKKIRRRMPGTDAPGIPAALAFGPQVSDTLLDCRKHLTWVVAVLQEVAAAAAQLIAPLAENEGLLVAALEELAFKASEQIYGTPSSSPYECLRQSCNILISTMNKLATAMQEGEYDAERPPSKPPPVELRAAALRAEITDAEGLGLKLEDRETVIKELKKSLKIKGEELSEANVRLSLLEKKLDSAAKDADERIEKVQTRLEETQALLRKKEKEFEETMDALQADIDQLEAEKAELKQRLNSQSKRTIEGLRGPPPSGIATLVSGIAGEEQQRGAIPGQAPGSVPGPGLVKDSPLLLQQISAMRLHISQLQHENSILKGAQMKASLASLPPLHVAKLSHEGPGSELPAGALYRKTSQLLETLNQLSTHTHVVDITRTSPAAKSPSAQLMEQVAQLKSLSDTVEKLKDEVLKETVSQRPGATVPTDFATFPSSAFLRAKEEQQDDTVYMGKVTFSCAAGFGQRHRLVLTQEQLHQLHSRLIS
inactive: erlotinib -0.021 | [1] -0.166 | [2] 0.065 | [3] -0.109 | [5] 0.098 | [6] 0.126 | [7] -0.141 | [8] 0 | IRAK-1-4 Inhibitor I 0.02 | [9] 0.089 | ralimetinib 0.114 | [10] -0.076 | [11] 0.1 | [12] -0.074 | [13] -0.11 | [14] 0.044 | [15] 0.036 | [16] -0.029

CNOT4 isoform 9 (UniProt O95628)
UniProt O95628, sequence (O95628 whole entry, looked up): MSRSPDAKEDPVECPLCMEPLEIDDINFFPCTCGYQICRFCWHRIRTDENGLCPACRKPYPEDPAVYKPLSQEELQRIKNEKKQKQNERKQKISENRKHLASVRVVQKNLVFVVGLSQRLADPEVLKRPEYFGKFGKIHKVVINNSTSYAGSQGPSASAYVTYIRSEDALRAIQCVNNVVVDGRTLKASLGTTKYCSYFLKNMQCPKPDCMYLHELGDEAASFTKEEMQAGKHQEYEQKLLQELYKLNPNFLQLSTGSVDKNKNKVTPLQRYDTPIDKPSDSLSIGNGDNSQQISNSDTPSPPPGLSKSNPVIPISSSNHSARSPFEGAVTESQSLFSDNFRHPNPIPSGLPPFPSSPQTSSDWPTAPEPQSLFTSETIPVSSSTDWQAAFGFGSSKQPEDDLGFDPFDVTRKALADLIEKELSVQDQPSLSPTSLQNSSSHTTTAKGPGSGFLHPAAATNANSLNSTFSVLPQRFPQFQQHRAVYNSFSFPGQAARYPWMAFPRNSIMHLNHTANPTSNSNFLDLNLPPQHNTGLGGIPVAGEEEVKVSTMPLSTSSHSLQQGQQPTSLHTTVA
inactive: erlotinib 0 | [1] 0.005 | [2] 0.015 | [3] -0.04 | [4] 0 | [5] -0.105 | [6] 0.015 | [7] 0.003 | [8] -0.013 | IRAK-1-4 Inhibitor I 0.054 | ibrutinib 0.052 | [9] -0.019 | ralimetinib 0.043 | [10] -0.084 | [11] -0.003 | [13] 0.032 | [14] -0.138 | [15] -0.02 | [16] 0.013

DDX4 (UniProt Q9NQI0)
UniProt Q9NQI0, sequence (Q9NQI0 whole entry, looked up): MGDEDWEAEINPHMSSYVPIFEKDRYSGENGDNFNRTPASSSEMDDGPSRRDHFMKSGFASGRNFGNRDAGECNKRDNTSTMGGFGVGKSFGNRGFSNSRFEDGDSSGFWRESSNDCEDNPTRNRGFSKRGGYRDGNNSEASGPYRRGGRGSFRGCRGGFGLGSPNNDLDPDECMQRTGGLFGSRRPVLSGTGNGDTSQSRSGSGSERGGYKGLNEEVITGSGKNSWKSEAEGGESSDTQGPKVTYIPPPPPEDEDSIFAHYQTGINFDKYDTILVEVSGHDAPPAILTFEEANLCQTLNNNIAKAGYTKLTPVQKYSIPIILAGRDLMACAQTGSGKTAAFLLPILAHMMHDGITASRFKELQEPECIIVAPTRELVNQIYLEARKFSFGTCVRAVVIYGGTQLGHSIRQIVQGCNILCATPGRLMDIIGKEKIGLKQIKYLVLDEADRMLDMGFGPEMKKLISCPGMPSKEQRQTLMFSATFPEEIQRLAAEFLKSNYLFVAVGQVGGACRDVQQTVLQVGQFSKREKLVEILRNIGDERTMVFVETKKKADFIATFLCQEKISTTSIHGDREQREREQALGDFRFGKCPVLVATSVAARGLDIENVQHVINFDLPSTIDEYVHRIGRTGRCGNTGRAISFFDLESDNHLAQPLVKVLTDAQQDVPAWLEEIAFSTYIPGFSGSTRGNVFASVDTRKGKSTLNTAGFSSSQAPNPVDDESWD
inactive: erlotinib -0.043 | [1] 0.165 | [2] -0.112 | [3] -0.028 | [4] -0.055 | [5] 0.114 | [6] -0.004 | [7] 0.002 | [8] 0.011 | IRAK-1-4 Inhibitor I -0.109 | ibrutinib 0.019 | [9] -0.004 | ralimetinib 0.04 | [10] 0.087 | [11] -0.032 | [12] 0.008 | [13] 0.1 | [15] -0.051 | [16] -0.026

CHFR (UniProt Q96EP1)
UniProt Q96EP1, sequence (Q96EP1 whole entry, looked up): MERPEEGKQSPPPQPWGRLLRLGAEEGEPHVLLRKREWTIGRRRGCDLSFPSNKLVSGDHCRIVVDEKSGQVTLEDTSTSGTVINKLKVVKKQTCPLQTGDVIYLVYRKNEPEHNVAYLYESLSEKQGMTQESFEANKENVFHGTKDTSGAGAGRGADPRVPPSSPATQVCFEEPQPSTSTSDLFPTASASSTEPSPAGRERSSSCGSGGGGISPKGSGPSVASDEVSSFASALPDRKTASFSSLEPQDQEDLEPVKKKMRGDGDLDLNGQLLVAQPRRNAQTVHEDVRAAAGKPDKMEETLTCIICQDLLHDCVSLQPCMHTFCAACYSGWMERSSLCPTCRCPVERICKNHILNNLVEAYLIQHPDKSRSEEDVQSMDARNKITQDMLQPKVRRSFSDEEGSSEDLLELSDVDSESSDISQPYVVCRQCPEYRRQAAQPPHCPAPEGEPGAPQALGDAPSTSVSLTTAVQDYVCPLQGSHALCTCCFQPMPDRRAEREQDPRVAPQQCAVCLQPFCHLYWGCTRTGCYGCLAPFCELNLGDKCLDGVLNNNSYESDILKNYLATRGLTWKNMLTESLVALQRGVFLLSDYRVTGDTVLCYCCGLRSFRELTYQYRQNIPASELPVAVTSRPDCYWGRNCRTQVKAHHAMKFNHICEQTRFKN
inactive: erlotinib -0.011 | [1] 0.179 | [2] 0.066 | [3] -0.068 | [5] -0.027 | [6] 0.257 | [7] -0.023 | [8] -0.013 | IRAK-1-4 Inhibitor I -0.011 | [9] 0.158 | ralimetinib 0.007 | [10] -0.049 | [11] -0.047 | [12] 0.003 | [13] -0.06 | [14] -0.021 | [15] 0.031 | [16] 0.102

CYP2S1 isoform 2 (UniProt Q96SQ9)
inactive: erlotinib -0.026 | [1] -0.291 | [2] -0.018 | [3] -0.096 | [5] 0.07 | [6] -0.123 | [7] -0.198 | [8] 0.08 | IRAK-1-4 Inhibitor I -0.044 | [9] 0.146 | ralimetinib 0.048 | [10] 0 | [11] 0.061 | [13] -0.084 | [14] -0.028 | [15] 0.07 | [16] -0.229
